From PubChem BioAssay
MCF10A rereplic – inducers of DNA re-replication in MCF 10A breast cells; AID 624296; MCF 10A DNA re-replication, Hoechst nuclear intensity, 48 h; 350,000 tested, 2.9% active; Potency, µM (doses to about 46.1 µM), for the others: at the highest dose activity, positive = re-replication, usual class: activators; also: potency is read from the fitted curve at half-maximal effect; % of control where 0% means no effect; nearly all actives have a fitted effect of over 50% in size
KB-V1 MDR tox – kills drug-selected multidrug resistant KB-V1 cells | KB-V1 MDR cells viability, CellTiter-Glo, 72 h | Potency, µM (series often up to 46.1 µM), most hits filed as cytotoxic | 400,000 tested, 3.4% active | AID 1347076; also: potency is read from the fitted curve at half-maximal effect; % is scaled to controls: 0 for no effect and ±100 for the full control effect; nearly all actives have a fitted effect of over 60% in size
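Cytotoxicity via CellTiter-Glo luminescence after 72 h compound exposure at 37 degrees C. Cells: drug-selected KB-V1 line, DMEM phenol-red free plus 10% FBS. Compounds tested at multiple concentrations; normalized data fitted to concentration-effect curves.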
SW480 rerep – induces DNA re-replication in SW480 colon adenocarcinoma cells; AID 624297; SW480 DNA re-replication, Hoechst DNA content imaging, 48 h; Potency, µM (series often up to 46.1 µM), without a hit: at the highest dose re-replication activation, actives largely listed as activators; 340,000 tested, 1.8% active; also: potency is read from the fitted curve at half-maximal effect; % of control where 0% means no effect; nearly all actives have a fitted effect of over 55% in size
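250 cells/well; 23 nL cpd via pin tool; 48 hr, 37 C, 5% CO2; Hoechst 40 min; imager read of total nuclear intensity, ex 405/em 500-530 nm.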
KB-3-1 tox – kills parental KB-3-1 adenocarcinoma cells; KB-3-1 viability, CellTiter-Glo ATP luminescence, 72 h; Potency, µM (doses to about 46.1 µM), hits mostly cytotoxic; 400,000 tested, 1.4% active; AID 1347075; also: potency is read from the fitted curve at half-maximal effect; % is scaled to controls: 0 for no effect and ±100 for the full control effect; nearly all actives have a fitted effect of over 60% in size
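Multi-concentration cytotoxicity screen in KB-3-1 cells grown in DMEM lacking phenol red with 10% FBS. After 72 h at 37 °C with compound, ATP-dependent luminescence was recorded.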
ASM inhibitor – human S-ASM enzyme inhibition; Potency, µM (top dose mostly 57.5 µM), without a hit: top-dose activity change, negative = inhibition, hits mostly inhibitors; 340,000 tested, 0.006% active; placental ASM, HMU-PC fluorogenic substrate, 60 min; P17405; also: potency is read from the fitted curve at half-maximal effect
Target sequence (P17405 47-631 limits assumed): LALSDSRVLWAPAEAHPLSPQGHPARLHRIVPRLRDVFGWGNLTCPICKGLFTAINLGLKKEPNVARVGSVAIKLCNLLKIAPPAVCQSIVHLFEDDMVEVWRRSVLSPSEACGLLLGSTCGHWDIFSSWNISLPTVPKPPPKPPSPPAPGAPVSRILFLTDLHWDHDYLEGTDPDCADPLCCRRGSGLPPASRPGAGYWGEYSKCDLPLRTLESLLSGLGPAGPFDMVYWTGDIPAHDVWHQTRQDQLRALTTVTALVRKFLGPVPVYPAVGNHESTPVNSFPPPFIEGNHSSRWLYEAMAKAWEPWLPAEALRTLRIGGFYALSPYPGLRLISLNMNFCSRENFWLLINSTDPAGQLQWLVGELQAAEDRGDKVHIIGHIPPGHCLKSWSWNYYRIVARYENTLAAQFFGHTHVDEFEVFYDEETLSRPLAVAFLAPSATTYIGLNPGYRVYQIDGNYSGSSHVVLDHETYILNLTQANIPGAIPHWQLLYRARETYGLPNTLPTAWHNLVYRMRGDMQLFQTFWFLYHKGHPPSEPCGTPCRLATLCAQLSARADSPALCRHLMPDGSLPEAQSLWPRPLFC
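Human placenta-derived ASM enzyme was preincubated with compound for 10 minutes at room temperature, then given fluorogenic substrate HMU-PC0 (9 uM final) for 60 minutes at 37 °C; a pH 10 stop preceded fluorescence reading at Ex 386/Em 447 nm.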
Giardia killer – Giardia lamblia killing | 340,000 tested, 0.15% active | AID 540267 | activity change, % at 7.66 µM, hits read low | Giardia lamblia trophozoite viability; in the data active = activity change below about -80%; inconclusive = between about -30% and that limit;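 also: parasites exposed to compound for two days anaerobically before the ATP read; % is scaled to controls: 0 for no effect and ±100 for the full control effect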
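Media and compound were dispensed first, then trophozoites at 100 cells/well; plates sat 48 hrs at 37 deg C without oxygen before ATP luminescence reagent was added and read after 15-30 min at room temperature.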
The depositor's hits bear a star. Hits are enriched below; roughly 6.9% of the tested compounds scored in any of these assays. Unless noted, calls follow the shape of the dose curve; as a rule, active = well fitted curve in the direction sought with a large enough effect; inconclusive = small, poorly fitted or top-dose-only effect, or another doubt; inactive = no such curve, though single readings can be large; an effect the other way counts as inactive or inconclusive.

What do the screens show for `CCN1CCN(S(=O)(=O)c2ccc(S(=O)(=O)N(CC)Cc3ccccc3)cc2)CC1`?
MCF10A rereplic: 1.84µM*; KB-V1 MDR tox: inconclusive; SW480 rerep: 11.6µM*; KB-3-1 tox: inactive; ASM inhibitor: -1.3%; Giardia killer: 7.4

Results for Nn1c(SCc2c(F)cccc2F)nnc1-c1ccccn1 ?
MCF10A rereplic: 2.4%; KB-V1 MDR tox: inactive; SW480 rerep: 7.31µM*; KB-3-1 tox: inactive; ASM inhibitor: 12.2%; Giardia killer: 13.4

What do the screens show for `Cc1ccc(C(=C2C3C=CC2C2C(=O)NC(=O)C32)c2ccc(C)cc2)cc1` (centres undefined)?
MCF10A rereplic: inconclusive; KB-V1 MDR tox: 14.6µM*; SW480 rerep: 26.4%; KB-3-1 tox: inconclusive; ASM inhibitor: -12.9%; Giardia killer: -10.7

Results for COCCNC(=O)C1(C)CCN(Cc2ccc(C(C)C)cc2)C1 (centres undefined) ?
KB-V1 MDR tox: inactive; KB-3-1 tox: inactive

What do the screens show for `COCCN(CCOC)S(=O)(=O)c1ccc(C(=O)Nc2sc3c(c2C(N)=O)CCCCC3)cc1`?
MCF10A rereplic: 18.0%; KB-V1 MDR tox: 2.91µM*; SW480 rerep: 4.3%; KB-3-1 tox: inactive; ASM inhibitor: 33.4%; Giardia killer: -17.7

Results for O=C(COC(=O)Cn1nnc2ccccc21)NC1CCCC1 ?
MCF10A rereplic: -4.0%; KB-V1 MDR tox: inactive; SW480 rerep: -9.4%; KB-3-1 tox: inactive; ASM inhibitor: -1.2%; Giardia killer: -11.7

What do the screens show for `Fc1ccccc1N1CCN(c2ncnc3onc(-c4ccc(Cl)cc4)c23)CC1`?
KB-V1 MDR tox: inactive; KB-3-1 tox: inactive

How did CC1=C(C(=O)OCc2ccc3nsnc3c2)N2C(=O)[C@@H](NC(=O)OCc3ccc4nsnc4c3)[C@H]2SC1 do in these assays?
KB-V1 MDR tox: inactive; KB-3-1 tox: inactive

What do the screens show for `CCNc1ccc(Br)cc(C(=O)/C=C/c2ccc(Cl)cc2Cl)c1=O`?
MCF10A rereplic: 20.6µM*; KB-V1 MDR tox: 18.4µM*; SW480 rerep: inconclusive; KB-3-1 tox: inconclusive; ASM inhibitor: -12.6%; Giardia killer: -5.8

How did O=C(COc1cccc(Cl)c1)Nc1ccccc1N1CCCCC1 do in these assays?
MCF10A rereplic: 18.4µM*; KB-V1 MDR tox: inconclusive; SW480 rerep: 6.4%; KB-3-1 tox: inactive; ASM inhibitor: 40.2%; Giardia killer: 11.4

Results for O=C(N/N=C/c1cc(Cl)cc([N+](=O)[O-])c1O)c1ccc2c(c1)OCO2 ?
MCF10A rereplic: inconclusive; KB-V1 MDR tox: inactive; SW480 rerep: 18.4µM*; KB-3-1 tox: inconclusive; ASM inhibitor: -4.6%; Giardia killer: -14.6

Results for O=[N+]([O-])c1ccc(/C=N/n2c(CO)nc3ccccc32)s1 ?
MCF10A rereplic: 13.6%; KB-V1 MDR tox: inactive; SW480 rerep: 3.26µM*; KB-3-1 tox: inconclusive; ASM inhibitor: -7.3%; Giardia killer: -106.1*

Results for CC1CCC(C(C)C)C(OC(=O)COC(=O)c2cccn2C)C1 (centres undefined) ?
MCF10A rereplic: inconclusive; KB-V1 MDR tox: inactive; SW480 rerep: -3.9%; KB-3-1 tox: inactive; ASM inhibitor: -2.1%; Giardia killer: 5.1

Results for COC(=O)c1cc(-c2ccc(Br)cc2)c2c(=O)[nH]c(=O)n(C)c2n1 ?
MCF10A rereplic: -0.7%; KB-V1 MDR tox: inactive; SW480 rerep: 0.2%; KB-3-1 tox: inactive; ASM inhibitor: 13.0%; Giardia killer: 5.9

What do the screens show for `CCOC(=O)c1sc(Nc2nc3c(F)cccc3s2)cc1C`?
MCF10A rereplic: 20.6µM*; KB-V1 MDR tox: inactive; SW480 rerep: inconclusive; KB-3-1 tox: inactive; ASM inhibitor: 252.4%; Giardia killer: 9.9

Results for COc1ccc(N2CCOCC2)c(NC(=O)COc2cccc(C)c2C)c1 ?
MCF10A rereplic: inconclusive; KB-V1 MDR tox: inconclusive; SW480 rerep: -0.3%; KB-3-1 tox: inactive; ASM inhibitor: -2.9%; Giardia killer: 5.4

Results for COc1cc(C2C(C#N)=C(N)Oc3cc(O)ccc32)cc2c1OCO2 (centres undefined) ?
MCF10A rereplic: inconclusive; KB-V1 MDR tox: inconclusive; SW480 rerep: -18.3%; KB-3-1 tox: inconclusive; ASM inhibitor: 2.1%; Giardia killer: -11.9

How did CCCCc1nn2c(=O)cc(COC(=O)c3cccc(NC(=O)c4cccs4)c3)nc2s1 do in these assays?
KB-V1 MDR tox: inactive; KB-3-1 tox: inactive

What do the screens show for `CCOC(=O)C1=C(c2ccccc2)NC(=S)NC1c1ccc(C)c([N+](=O)[O-])c1` (centres undefined)?
MCF10A rereplic: inconclusive; KB-V1 MDR tox: 2.91µM*; SW480 rerep: inconclusive; KB-3-1 tox: inactive; ASM inhibitor: 8.2%; Giardia killer: 10.7

What do the screens show for `Cc1ccc(NC(=O)c2ccc(NCCCN3CCOCC3)c([N+](=O)[O-])c2)cc1Cl`?
MCF10A rereplic: inconclusive; KB-V1 MDR tox: 23.1µM*; SW480 rerep: inconclusive; KB-3-1 tox: 8.2µM*; ASM inhibitor: inconclusive; Giardia killer: 4.1

How did Cc1ccc(CNc2ncnc3nc[nH]c23)cc1 do in these assays?
KB-V1 MDR tox: inactive; KB-3-1 tox: inactive; Giardia killer: 7.1

What do the screens show for `CCCc1cc(CN2CCOCC2)c(O)c(CN2CCOCC2)c1O`?
MCF10A rereplic: 14.6µM*; KB-V1 MDR tox: inconclusive; SW480 rerep: inconclusive; KB-3-1 tox: inactive; ASM inhibitor: -0.5%; Giardia killer: 0.3

Results for COc1cccc(C2c3c(C)nn(-c4ccc([N+](=O)[O-])cc4)c3N=C3C(=O)Nc4ccccc4N32)c1 (centres undefined) ?
MCF10A rereplic: inconclusive; KB-V1 MDR tox: inactive; SW480 rerep: -4.9%; KB-3-1 tox: inactive; ASM inhibitor: -12.6%; Giardia killer: -12.5

What do the screens show for `COc1nc(Cl)cn(-c2ccc(C)cc2)c1=O`?
MCF10A rereplic: -4.9%; KB-V1 MDR tox: inactive; SW480 rerep: -5.7%; KB-3-1 tox: inactive; ASM inhibitor: -3.1%; Giardia killer: -10.5

Results for COc1cccc(S(=O)(=O)N(C)C[C@H]2Oc3cc(Br)ccc3S(=O)(=O)N([C@@H](C)CO)C[C@H]2C)c1 ?
KB-V1 MDR tox: 9.2µM*; KB-3-1 tox: inactive

What do the screens show for `COc1cccc(/C=N/Nc2ccc([N+](=O)[O-])cn2)c1O`?
MCF10A rereplic: inconclusive; KB-V1 MDR tox: inactive; SW480 rerep: 1.16µM*; KB-3-1 tox: 5.17µM*; ASM inhibitor: -4.8%; Giardia killer: -7.2

How did Cc1ccc(Sc2ncccc2C(=O)NC2CCCCCC2)cc1C do in these assays?
MCF10A rereplic: -2.4%; KB-V1 MDR tox: inactive; SW480 rerep: 1.3%; KB-3-1 tox: inactive; ASM inhibitor: 0.3%; Giardia killer: 10.9

How did COc1ccc(C(=O)CC(Nc2ccc([N+](=O)[O-])cc2)c2ccc(Cl)cc2)cc1 (centres undefined) do in these assays?
MCF10A rereplic: 12.8%; KB-V1 MDR tox: 6.51µM*; SW480 rerep: inconclusive; KB-3-1 tox: inactive; ASM inhibitor: -18.9%; Giardia killer: -11.0
